# Data as given in PMC4336329 (PLoS ONE, 2015).
# Hit rate of the full screen: of about 310,000 compounds, about 2,200 (0.71%) showed an effect of 50% or more. Effects have a minus sign here. For the sample, strong results were picked, then their nearest neighbours and some compounds at random.
# Target: human ether-à-go-go-related gene (hERG) potassium channel (human, UniProt Q12809)
# Assay: primary screen, population patch clamp on CHO cells stably expressing hERG; higher = less effect of the substance
# Protocol: Briefly, Chinese hamster ovary (CHO) cells stably expressing the hERG channel were dislodged from tissue culture flasks and dispensed into PPC plates. […] During the recording, background leak currents were estimated by a 100 ms step to -80 mV from an initial holding potential of -70 mV and subtracted from the subsequent current measurement. The campaign was conducted in two phases using slight differences in recording protocol. In the first phase, the initial voltage pulse used a 100 ms step to -30 mV from a holding potential of -70 mV, a 2 s conditioning step to +25 mV, and a 2 s test step to -30 mV. During the second phase of the screen, the potential during the conditioning step was raised to +45 mV. In both phases of the campaign, a secondary voltage pulse was applied using the same parameters as the second phase initial pulse. The initial and secondary pulses were applied in the absence of compound, and upon application of 1 μM and 10 μM test concentrations. Small molecule effects on hERG current density were quantified by […].
# Chain of human ether-à-go-go-related gene (hERG) potassium channel (Q12809 whole entry, looked up): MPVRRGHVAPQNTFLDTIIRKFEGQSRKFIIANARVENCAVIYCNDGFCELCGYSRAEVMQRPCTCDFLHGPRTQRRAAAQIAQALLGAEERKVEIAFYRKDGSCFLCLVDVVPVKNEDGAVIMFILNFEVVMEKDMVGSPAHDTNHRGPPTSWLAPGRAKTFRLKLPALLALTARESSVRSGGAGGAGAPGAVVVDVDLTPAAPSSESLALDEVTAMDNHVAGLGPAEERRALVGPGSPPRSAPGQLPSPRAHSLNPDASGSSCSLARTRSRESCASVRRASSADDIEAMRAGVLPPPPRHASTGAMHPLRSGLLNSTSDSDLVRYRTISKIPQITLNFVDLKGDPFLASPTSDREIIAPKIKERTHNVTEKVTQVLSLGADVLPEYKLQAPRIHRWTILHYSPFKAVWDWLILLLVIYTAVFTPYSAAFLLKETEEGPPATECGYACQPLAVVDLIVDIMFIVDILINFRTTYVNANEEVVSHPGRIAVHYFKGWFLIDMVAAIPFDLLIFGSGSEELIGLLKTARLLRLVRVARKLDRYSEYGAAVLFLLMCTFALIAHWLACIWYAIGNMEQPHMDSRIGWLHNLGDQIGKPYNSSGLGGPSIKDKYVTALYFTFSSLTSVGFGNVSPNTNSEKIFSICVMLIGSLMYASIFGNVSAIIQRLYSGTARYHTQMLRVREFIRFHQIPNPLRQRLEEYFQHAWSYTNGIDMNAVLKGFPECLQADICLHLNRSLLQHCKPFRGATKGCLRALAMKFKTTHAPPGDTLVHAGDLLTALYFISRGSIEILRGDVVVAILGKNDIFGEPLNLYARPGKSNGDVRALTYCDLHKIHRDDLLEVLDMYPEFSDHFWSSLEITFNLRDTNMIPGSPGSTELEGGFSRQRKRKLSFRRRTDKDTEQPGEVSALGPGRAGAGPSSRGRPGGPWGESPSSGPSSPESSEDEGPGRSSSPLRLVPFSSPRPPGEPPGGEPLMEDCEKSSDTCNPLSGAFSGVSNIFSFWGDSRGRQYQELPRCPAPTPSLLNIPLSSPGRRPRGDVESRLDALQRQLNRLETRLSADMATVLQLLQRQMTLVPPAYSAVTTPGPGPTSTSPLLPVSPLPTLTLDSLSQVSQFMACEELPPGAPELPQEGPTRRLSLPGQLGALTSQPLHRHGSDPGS
row,Structure (SMILES),"hERG current change (%, negative = inhibition) at 1uM [%]"
1,COc1ccc(CN2CCOCCOCCOCCOCCOCC2)cc1,7.46
2,CCN(CC)C(=O)CN1C(=O)COCC1=O,5.42
3,S=C(NC1CCCCC1)N1CCN(C/C=C/c2ccccc2)CC1,3.77
4,Cc1nc(C(=O)Nc2cc(Cl)ccc2Cl)nn1-c1cc(OC(C)C)c(Cl)cc1Cl,-0.146
5,c1ccc(-c2noc(-c3ccc4c(c3)OCO4)n2)nc1,14.3
6,Cc1cc(C)cc(N2C(=O)NC(=O)/C(=C\c3cccn3-c3ccccc3)C2=O)c1,-0.0202
7,CCCCOP(=O)(OCCCC)C(O)c1ccc(N(C)C)cc1 (stereo not drawn),12.5
8,C=CCN(CC=C)CCOc1cc(C)ccc1[N+](=O)[O-].O=C(O)C(=O)O,6.69
9,OC(COC(c1ccc(F)cc1)c1ccc(F)cc1)CN1CCc2ccccc2C1 (stereo not drawn),-9.74
10,O=C1CCCCCCC1Sc1ccccc1[N+](=O)[O-] (stereo not drawn),3.82
11,COCCNC(=O)c1cccc(OC2CCN(Cc3ccc(C(=O)OC)cc3)CC2)c1,6.44
12,Cc1ccc(CSc2ccc3nnc(-c4ccccn4)n3n2)cc1,-36.5
13,CN=C1S/C(=C\c2ccc(O)c(OC)c2)C(=O)N1C,14
14,O=C(Cn1cnc(S(=O)(=O)N2CCCCC2)c1)Nc1ccc(OC(F)(F)F)cc1,11.7
15,CCCCCOc1ccc(CSC2=NCCN2)cc1[N+](=O)[O-],-60
16,Cc1ccccc1S(=O)(=O)N(CC(O)CN1CCCCC1)c1ccccc1 (stereo not drawn),-71.2
17,O=C(Nc1cccc(C(F)(F)F)c1)c1csc(-c2ccncc2)n1,-82.4
18,Cc1ccc(Nc2nc(N)nc(CN3CCCCCC3)n2)cc1,-45.2
19,CCCCc1cc(=O)oc2c(C)c(OCC(=O)NCCN3CCOCC3)ccc12,-77.1
20,CCCCCn1c(=N)n(CC(O)COc2ccccc2OC)c2ccccc21 (stereo not drawn),-82.8
21,CCOc1ccc(CN2CCN(CCCc3ccccc3)CC2CCO)cc1 (stereo not drawn),-80.9
22,O=C(OCc1nnc(-c2ccc(Br)cc2)o1)c1ccco1,-3.17
23,Cc1cccc(C)c1NC(=O)CN1CCN(CC(=O)c2cc(C)n(C3CC3)c2C)CC1,-0.73
24,COc1ccccc1-c1ccc(=O)n(CC(=O)NCc2cccs2)n1,15.8
25,Cl.Clc1cccc(CN2C3=NCCCN3c3ccccc32)c1,-46.2
26,O=C(CCS(=O)(=O)Cc1ccccc1)N1CCN(c2ccc([N+](=O)[O-])cc2)CC1,-81
27,Nc1nc(SCCC(F)=C(F)F)n[nH]1,4.82

row,Structure (SMILES),"hERG current change (%, negative = inhibition) at 1uM [%]"
1,CCCCn1c(=O)c(C(=O)c2ccccc2)nc2ccccc21,5.56
2,O=C(O)c1cn(Cc2ccccc2)c2ccc(Cl)cc2c1=O,-84.4
3,CN1C(=O)c2ccccc2C(C(=O)O)C1c1cccc(Cl)c1 (stereo not drawn),8.65
4,Cn1c(=O)c2c(nc(SCCN3CCCCC3)n2Cc2ccc(Cl)cc2)n(C)c1=O,-48.9
5,CCOC(=O)c1[nH]c2ccc(OC)cc2c1NC(=O)CCN1CCCC(C)C1 (stereo not drawn),-3.69
6,CSc1cccc(CN2CCC(CO)(Cc3cccc(C(F)(F)F)c3)CC2)c1,-35.9
7,Clc1ccc2c(c1)C(c1ccccc1Cl)=NCc1nnc(N3CCN(CCOc4ccccc4)CC3)n1-2.O=C(O)/C=C/C(=O)O,-50.8
8,Cn1c(SCCCC(=O)c2ccccc2)nnc1-c1ccncc1,-24.9
9,COc1cc2c(cc1OC)CN(CC(=O)Nc1ccc(Cl)cc1Cl)CC2,2.03
10,CCCNC(=O)C1(CC2CC(c3ccccc3)=NO2)CCN(C(=O)CCCCCBr)CC1 (stereo not drawn),-5.35
11,COc1ccc(CN2CCC(CO)(Cc3ccccc3C(F)(F)F)CC2)c(F)c1,-53
12,CN(C)CCCNC(=O)c1ccc(Cl)c(S(=O)(=O)N2CCCCCC2)c1.Cl,-70
13,CCCCCCCCCCCCCCCC(=O)OC/C=C(C)/C=C/C=C(C)/C=C/C1=C(C)CCCC1(C)C,10.2
14,O=C(/C=C/c1cn(-c2ccccc2)nc1-c1cccc(Cl)c1)N1CCN(c2ccccn2)CC1,11
15,CCn1c(SCC(=O)Nc2nonc2C)nnc1-c1ccoc1C,7.63
16,O=C(Cc1ccccc1)Nc1ccc(SC(F)F)cc1,2.98
17,CC12CC3(C)CC(C)(C1)CC(C(=O)NCC(=O)O)(C2)C3,19.5
18,CC(C)(C)NCCOc1ccc2ccccc2c1,14.6
19,O=C(OCc1ccc2c(c1)OCO2)c1ccc(S(=O)(=O)N2CCCC2)cc1,3.44
20,O=C(/C=C/c1ccccc1)NC1CC2CCCC(C1)N2Cc1ccccc1 (stereo not drawn),-46.4
21,CSc1ccc(CN2CCC(Cc3ccccc3)CC2)cc1,-29.6
22,COc1cccc(-c2nn(-c3ccc(C)cc3)cc2C(=O)NCC2CCCO2)c1 (stereo not drawn),-0.814
23,CS(=O)(=O)N(Cc1cccc(CN(C(C(=O)O)c2ccccc2)S(C)(=O)=O)c1)C(C(=O)O)c1ccccc1 (stereo not drawn),16.9
24,COc1ccc(CC(=O)NCC2CCCN(Cc3cccc(C(F)(F)F)c3)C2)cc1 (stereo not drawn),5.75
25,CCN(CC1CCCN(CCc2cccc(F)c2)C1)C(=O)c1ccc(CSC)o1 (stereo not drawn),-52
26,Cc1ccc(C(=O)C2CCN(CC(=O)NCc3ccc(F)cc3)CC2)cc1,-17.5
27,Clc1cccc(Cl)c1CN1CCN(c2ccccc2)CC1,15.9
